Giardia FBPA inh-1: Giardia lamblia aldolase inhibition; AID 2451; purified Giardia FBPA; Potency, µM (titrated, usually from 59.6 µM), for inactives: at the highest dose activity, negative = inhibition, actives largely listed as inhibitors; 290,000 tested, 0.71% active; further: nearly all actives have a fitted effect of over 55% in size
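40 nM FBPA preincubated 10 min at RT with compound (up to 57.5 uM final), then substrate plus GAPDH/TPI/NAD/arsenate coupling and diaphorase/resazurin added. Fluorescence read after 20 min at RT, 525/598 nm.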
Sm TGR block: blocks Schistosoma mansoni thioredoxin glutathione reductase. Q962Y6. purified TGR, DTNB reduction, TNB absorbance 405 nm. Potency, µM (series often up to 114 µM), without a hit: at the highest dose activity change, negative = inhibition, usual class: inhibitors. 360,000 tested, 3% active. AID 485364; further: nearly all actives have a fitted effect of over 60% in size
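Kinetic colorimetric format: TGR-catalysed, NADPH-driven DTNB reduction monitored via TNB absorbance. Enzyme dispensed at 20 nM; compound exposure 15 min at room temperature before reaction start.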
AmpC inh no detg: blocks E. coli AmpC beta-lactamase in detergent-free assay; P00811; AmpC nitrocefin hydrolysis, absorbance 480 nm, 0.0001% Triton; Potency, µM (doses to about 57.1 µM), without a hit: top-dose activity change, negative = inhibition, hits mostly inhibitors; 330,000 tested, 0.52% active; AID 485341;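 further: plate controls were no compound for no effect and no enzyme for full effect; nearly all actives have a fitted effect of over 20% in size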
Target sequence (P00811 whole entry, looked up): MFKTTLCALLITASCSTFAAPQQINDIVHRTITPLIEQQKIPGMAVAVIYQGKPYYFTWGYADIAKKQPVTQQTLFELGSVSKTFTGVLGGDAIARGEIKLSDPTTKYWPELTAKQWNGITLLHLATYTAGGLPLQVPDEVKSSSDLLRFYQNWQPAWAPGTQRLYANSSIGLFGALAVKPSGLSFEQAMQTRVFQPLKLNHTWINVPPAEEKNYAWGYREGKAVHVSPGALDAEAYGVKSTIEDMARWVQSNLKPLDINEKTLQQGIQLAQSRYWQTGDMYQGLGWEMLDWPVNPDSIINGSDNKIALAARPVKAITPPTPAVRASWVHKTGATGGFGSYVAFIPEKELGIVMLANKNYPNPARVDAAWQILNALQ
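AmpC (5.3 nM in the dispensed reagent) in 20 mM phosphate pH 7.0 with 0.01% (detergent screen) or 0.0001% Triton X-100 was preincubated with compounds for 15 min at room temperature. Nitrocefin was then added from an 800 uM solution, and hydrolysis was followed at 480 nm.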
AmpC inh detg: AmpC beta-lactamase inhibition with detergent present. P00811. AmpC hydrolysis of nitrocefin, absorbance 480 nm, 0.01% Triton. Potency, µM (highest dose often 114 µM), without a hit: top-dose activity change, negative = inhibition, hits mostly inhibitors. 370,000 tested, 0.041% active;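 further: 0% = no-compound wells and -100% = no-enzyme wells; nearly all actives have a fitted effect of over 25% in size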
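AmpC (5.3 nM in the dispensed reagent) in 20 mM phosphate pH 7.0 with 0.01% (detergent screen) or 0.0001% Triton X-100 was preincubated with compounds for 15 min at room temperature. Nitrocefin was then added from an 800 uM solution, and hydrolysis was followed at 480 nm.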
RE007 growth inh: less growth of the S. pombe RE007 Vpr strain. S. pombe RE007 Vpr strain, BacTiter-Glo ATP luminescence, 24 h. Potency, µM (doses to about 92.2 µM), for the others: at the highest dose activity change, negative = less growth, hits mostly inhibitors. 360,000 tested, 0.21% active. AID 651644; active means well fitted falling curve with a large enough effect; inconclusive means small, poorly fitted or top-dose-only effect; inactive means no such curve, though single readings can be large or run the other way; further: nearly all actives have a fitted effect of over 50% in size
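Fission yeast strain RE007, carrying one chromosomally integrated HIV-1 vpr copy, was seeded at OD 0.01 in PMG+AL medium with 23 nL pinned compound. After 24 h at 30 °C and 99% humidity, viability was read by BacTiter-Glo luminescence.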
Giardia growth: Giardia lamblia growth inhibition; 1,500 tested, 5% active; Giardia lamblia trophozoite growth inhibition; Potency, µM (highest dose often 57.5 µM), inactives show at the top dose activity change, negative = inhibition, most hits filed as inhibitors; AID 2785; shares compounds with Giardia FBPA inh-1;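 further: trophozoites exposed to compound for 48 h at 37 °C; nearly all actives have a fitted effect of over 70% in size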
Mammal cell tox: toxic to mammalian cells in Giardia aldolase counter-screen; shares compounds with Giardia FBPA inh-1; 1,500 tested, 4% active; Potency, µM (titrated, usually from 57.5 µM), inactives show at the top dose viability change, negative = toxicity, most hits filed as inhibitors; AID 2786; mammalian cell viability counter-screen, qHTS;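 further: Chinese hamster ovary cells used as mammalian cytotoxicity surrogate; viability measured as cellular ATP by luminescence; compound exposure lasted 48 h before reading; nearly all actives have a fitted effect of over 60% in size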
Giardia FBPA inh-2: confirmation of Giardia fructose-bisphosphate aldolase inhibitors. purified Giardia aldolase enzyme activity, qHTS. shares compounds with Giardia FBPA inh-1. Potency, µM (highest dose often 57.5 µM), without a hit: top-dose activity change, negative = inhibition, most hits filed as inhibitors. 1,500 tested, 5% active; further: nearly all actives have a fitted effect of over 45% in size
Rabbit aldolase: selectivity test for Giardia aldolase inhibitors: rabbit aldolase | 1,500 tested, 4% active | shares compounds with Giardia FBPA inh-1 | Rabbit muscle FBPA enzyme inhibition, selectivity counter-screen | Potency, µM (series often up to 57.5 µM), for inactives: top-dose activity, negative = inhibition, most hits filed as inhibitors; further: nearly all actives have a fitted effect of over 60% in size
GAPDH coupling: counter-screen for Giardia aldolase inhibitors: GAPDH coupling enzyme; shares compounds with Giardia FBPA inh-1; GAPDH coupling enzyme counterscreen, biochemical, qHTS; Potency, µM (titrated, usually from 57.5 µM), for inactives: at the top dose activity change, negative = inhibition, hits mostly inhibitors; 1,500 tested, 6% active; AID 2795; further: nearly all actives have a fitted effect of over 55% in size
An asterisk follows results filed as active; ? = inconclusive; . = not tested or not shown; ! = not active in a repeat; [ ] = remark or other dose. Shown are actives, neighbours in structure and some others; about 3.4% of the full set was active somewhere. Unless noted, the call rests on the fitted dose curve; in most records, active means well fitted curve in the direction sought with a large enough effect; inconclusive means small, poorly fitted or top-dose-only effect, or another doubt; inactive means no such curve, though single readings can be large; an effect the other way counts as inactive or inconclusive. Unless noted, on the % scale 0 is the no-effect control and ±100 the full control effect; potency means the concentration at half of the fitted maximal effect.

SMILES | Giardia FBPA inh-1 | Sm TGR block | AmpC inh no detg | AmpC inh detg | RE007 growth inh | Giardia growth | Mammal cell tox | Giardia FBPA inh-2 | Rabbit aldolase | GAPDH coupling
O=c1[nH]c(=S)c2ncn(-c3ccccc3)c2[nH]1 | 10µM* | ? | -12% | 5% | -9% | 10% | 7% | 3% | 3% | 7%
CC(CC(=O)Nc1ccc2c(c1)c(=O)n(C)n2Cc1cccc(C(F)(F)F)c1)C(F)(F)F (centres undefined) | . | . | . | . | 2% | . | . | . | . | .
CC(C)(C)CC(C)(C)NCC(=O)Nc1c2c(nc3ccccc13)CCC2 | 4.5µM* | 6% | 64% | 6% | -12% | 73% | 3% | 7% | 12% | 10%
N#Cc1c(N)sc(=S)c2c1CCCC2 | 18µM* | 28µM* | -45% | 0% | -22% | ? | 2% | -16% | -15% | -19%
Cc1ccc(NC(=S)N2CCC(c3ccc(C)cc3)C2)cc1 (centres undefined) | 16µM* | 3% | -38% | -3% | -5% | -3%[10.4 µM] | -15% | 11% | 7% | 18%
NS(=O)(=O)c1ccc(-c2ccc(C=NC3CCS(=O)(=O)C3)o2)cc1 (centres undefined) | -9% | 71µM* | -29% | ? | 10% | . | . | . | . | .
Cc1csc(NC(=S)NC(=O)c2ccccc2)n1 | 7.9µM* | -10% | -35% | ? | -13% | ? | 50µM* | -5% | -7% | -7%
NC(=O)CC(c1ccccc1)c1ccco1 (centres undefined) | 1% | -9% | -12% | -2% | -12% | . | . | . | . | .
CCOC(=O)C1Nc2ccc(Br)cc2C2C=CCC12 (centres undefined) | -1% | 28µM* | -27% | -4% | 9% | . | . | . | . | .
O=C(Nc1nccs1)c1cccc(S(=O)(=O)N2CCCC2)c1 | -8% | -3% | -28% | -10% | 6% | . | . | . | . | .
Cc1cc(=O)oc2cc(OCC(=O)N3CCCC(C)C3)ccc12 (centres undefined) | 6% | 3% | -12% | -12% | 11% | . | . | . | . | .
CCc1nc(C#N)c(N2CCCCC2)o1 | 0% | -2% | -8% | 12% | 32% | . | . | . | . | .
COc1ccc(/C=N/NC2=NS(=O)(=O)c3ccccc32)cc1OC(C)=O | 3.5µM* | -2% | -11% | -1% | 3% | 12%[38.3 µM] | -4% | ? | 7% | 3%
O=S(=O)(c1ccccc1)N1CCN(Cc2c(O)ccc3ccccc23)CC1 | . | . | -18% | . | -15% | . | . | . | . | .
O=C(NC(=S)Nc1ccccc1Br)c1cccnc1 | 6.3µM* | 18µM* | -4% | -11% | 1% | ? | -9% | -7% | 5% | -1%
O=C(NC(=S)Nc1cccnc1Cl)c1ccc(Cl)cc1 | 13µM* | -25% | -39% | 3% | ? | -21% | -5% | 2% | 4% | -1%
Nc1nc(=S)c2ncn(C3OC(CO)C(O)C3O)c2[nH]1 (centres undefined) | 6.3µM* | -35% | -26% | 3% | -2% | 3%[10.4 µM] | 2% | 1% | 2% | 1%
